Source: ChEMBL document CHEMBL3988442, “University of Dundee, Small-Polar-MMV Screening Library” (2021)

Molecular target: AMP-activated protein kinase, AMPK (Homo sapiens) (UniProt P54646+O43741+P54619+Q9UGJ0+Q9Y478+Q13131+Q9UGI9)
Assay: AMP-dependent Kinase enzyme assay. An in vitro enzyme assay that detects ADP turnover that is directly proportional to AMPK activity. This uses naive AMPK that is activated during the assay with MK-8722
Type: functional
Set-up: scale not given: direction of the effect not stated beside the values
Settings: 30 µM

| Compound | Percent Effect [%] |
| --- | --- |
| CN1CSC[C@H]1C(=O)N1CCC(Cc2ccccc2F)CC1 | 0.306 |
| CN1C(=O)[C@H]2CC[C@@H]1CN(C(=O)Nc1cccc3ccccc13)C2 | -18.9 |
| Cn1ccnc1CN1CCN(Cc2cc(-c3ccccc3)no2)CC1 | -2.31 |
| CS(=O)(=O)NC(=O)c1ccn(-c2ccc(Cl)c(Cl)c2)n1 | 4.97 |
| C[C@@H]1CN(c2ccc(C#N)cn2)CC[C@@]1(O)C1CCOCC1 | -1.81 |
| NC(=O)c1cccc(-c2cnc(C3CCCNC3)cn2)c1 (stereo not given) | 12.6 |
| COCc1cc(NCCCSc2nnc(C)s2)ncn1 | 8.32 |
| Cc1cnc(N2CCN(C)CC2)nc1-c1ccnn1C | -3.23 |
| COc1cc(F)cc2sc(NC(=O)COCC3CCCO3)nc12 (stereo not given) | 1.22 |
| CCC(CNC(=O)CCn1cncn1)N1CCc2ccccc2C1 (stereo not given) | 1.86 |
| Cc1csc(NC(=O)NCCCN2CCC(C(N)=O)CC2)n1 | 1.03 |
| Cn1ccc(C(=O)N2CCCCC2c2cc(CCO)[nH]n2)n1 (stereo not given) | 30.2 |
| c1ccc(Cc2noc(-c3ccc(NCC4CCCOC4)nc3)n2)cc1 (stereo not given) | 6.64 |
| Cc1nccc(CNC(=O)NC(c2ncc(C)s2)C2CC2)n1 (stereo not given) | 0.262 |
| Cc1nn(C(C)C)c(C)c1CN1CCN(C2CCCCC2)C(=O)C1 | 8.49 |
| FC(F)(F)c1cccc(OC2CCN(Cc3c[nH]cn3)CC2)c1 | 18 |
| CN(C)C(C(=O)N1CCC(c2ncc[nH]2)CC1)c1ccc2c(c1)OCO2 (stereo not given) | 1.17 |
| CCNc1ncc(C(=O)NCc2csc(-c3ncccn3)n2)cn1 | 3.97 |
| CC(C)(C)NC(=O)CNc1ncc(Br)cn1 | 7.93 |
| O=C(NCCc1nccs1)N1CCC(n2cccc2)CC1 | -2.66 |
| c1cnc(Nc2ccc(C3CCCCN3Cc3ccncc3)cn2)nc1 (stereo not given) | 11.1 |
| Cc1nnc(CN(Cc2ccco2)Cc2cccc3c2OCO3)n1C | -4.86 |
| CCc1cc(=O)[nH]c(-c2ccc(NCCC(C)O)nc2)n1 (stereo not given) | -6.17 |

| Compound | Percent Effect [%] |
| --- | --- |
| CCC(NCCn1cccn1)C(=O)Nc1cc(C)on1 (stereo not given) | 2.9 |
| O=C(CCn1cccn1)N1CCC(c2nnc(-c3ccsc3)o2)CC1 | 4.17 |
| Cc1ccc(C(=O)N2[C@@H]3CC[C@H]2CN(C)C(=O)C3)c(=O)[nH]1 | 8.78 |
| CCc1noc(C(C)N2CCCN(Cc3noc(C4CC4)n3)CC2)n1 (stereo not given) | 0.0834 |
| COC[C@@H]1CCCN1C(=O)CCc1c(C)nn(C)c1C | -3.67 |
| Nc1cc(-c2c[nH]nc2C2CCN(C(=O)C3CCCC3)C2)ccn1 (stereo not given) | -6.9 |
| N#CC1(C(=O)N2C[C@H]3CC[C@@H]2CN(Cc2ccncc2)C3)CCOCC1 | -2.51 |
| CC(C)(C)C(=O)N1CCCC1c1cc(CO)[nH]n1 (stereo not given) | 14.4 |
| CN(Cc1cc[nH]n1)C(=O)c1ccc2c(c1)nc(N1CC[C@H](O)C1)n2C | 19.9 |
| COc1c(C)cnc(CN2CCn3c(C)nnc3C2)c1C | 8.91 |
| CCN(C)C[C@@H]1CN(Cc2cnc3c(S(C)(=O)=O)cnn3c2)C[C@@H]1CO | -11.4 |
| COCCN(Cc1ccccn1)C(=O)Nc1cccnc1-n1cccn1 | -0.778 |
| c1ccc(OCCCn2ccnc2-c2cn(C3CCNCC3)nn2)cc1 | -1.92 |
| CCN(CC)c1nc2sc(C(=O)N3CCNC(=O)C3)cc2s1 | 3.77 |
| COCCN(Cc1sccc1C)C(=O)c1c(O)cccc1F | 0.607 |
| O=C(c1coc(-c2ccccc2)n1)N1CCCC1 | 5.08 |
| COc1ccc(N2CCN(C(=O)CCCc3cn[nH]c3)CC2=O)cc1 | -3.84 |
| Cc1cc(C)nc(NC2CC(=O)N(C)C2)n1 (stereo not given) | -3.57 |
| CCCn1cc(NC(=O)c2cccc(CN3CC[C@H](O)C3)c2)nn1 | -5.04 |
| O=C1NC(C(=O)NCc2cccnc2Oc2ccc(F)c(F)c2)CO1 (stereo not given) | 0.367 |
| c1cn(Cc2ccc(N3CCCN(C4CCCC4)CC3)nc2)cn1 | 11.7 |
| CC1CCC(O)(CSc2nnnn2C2CC2)CC1 (stereo not given) | 6.07 |
